The results in this text go back to PubChem BioAssay AID504339 (National Center for Advancing Translational Sciences (NCATS), 2011).

SMILES strings stand for the structures. Out of some 390,000 compounds screened, about 17,000 (4.4%) were called active. About 8% were inconclusive and are not listed. The list comes from a sample in which actives are over-represented; it also holds similar structures and randomly drawn compounds. Values without a mark were called inactive. The call rests on the fitted dose curve; in most records, active means well fitted inhibition curve with a large enough effect; inconclusive means small, poorly fitted or top-dose-only effect; inactive means no such curve, though single readings can be large or run the other way.
On the % scale 0 is the no-effect control and ±100 the full control effect; potency means the concentration at half of the fitted maximal effect.

For this test, the target named is Lysine-specific demethylase 4A (Homo sapiens) (UniProt O75164). Briefly: qHTS Assay for Inhibitors of JMJD2A-Tudor Domain. Further: nearly all actives have a fitted effect of over 50% in size. To be noted: AlphaScreen JMJD2A-Tudor / H3K4me3 peptide binding; series mostly up to 114 µM; activity change, negative = inhibition: at the top concentration. On the technique in general: Quantitative high-throughput screening tests each substance at several concentrations.
Chain of Lysine-specific demethylase 4A (Homo sapiens) (O75164 whole entry, looked up, the tested form may be a part): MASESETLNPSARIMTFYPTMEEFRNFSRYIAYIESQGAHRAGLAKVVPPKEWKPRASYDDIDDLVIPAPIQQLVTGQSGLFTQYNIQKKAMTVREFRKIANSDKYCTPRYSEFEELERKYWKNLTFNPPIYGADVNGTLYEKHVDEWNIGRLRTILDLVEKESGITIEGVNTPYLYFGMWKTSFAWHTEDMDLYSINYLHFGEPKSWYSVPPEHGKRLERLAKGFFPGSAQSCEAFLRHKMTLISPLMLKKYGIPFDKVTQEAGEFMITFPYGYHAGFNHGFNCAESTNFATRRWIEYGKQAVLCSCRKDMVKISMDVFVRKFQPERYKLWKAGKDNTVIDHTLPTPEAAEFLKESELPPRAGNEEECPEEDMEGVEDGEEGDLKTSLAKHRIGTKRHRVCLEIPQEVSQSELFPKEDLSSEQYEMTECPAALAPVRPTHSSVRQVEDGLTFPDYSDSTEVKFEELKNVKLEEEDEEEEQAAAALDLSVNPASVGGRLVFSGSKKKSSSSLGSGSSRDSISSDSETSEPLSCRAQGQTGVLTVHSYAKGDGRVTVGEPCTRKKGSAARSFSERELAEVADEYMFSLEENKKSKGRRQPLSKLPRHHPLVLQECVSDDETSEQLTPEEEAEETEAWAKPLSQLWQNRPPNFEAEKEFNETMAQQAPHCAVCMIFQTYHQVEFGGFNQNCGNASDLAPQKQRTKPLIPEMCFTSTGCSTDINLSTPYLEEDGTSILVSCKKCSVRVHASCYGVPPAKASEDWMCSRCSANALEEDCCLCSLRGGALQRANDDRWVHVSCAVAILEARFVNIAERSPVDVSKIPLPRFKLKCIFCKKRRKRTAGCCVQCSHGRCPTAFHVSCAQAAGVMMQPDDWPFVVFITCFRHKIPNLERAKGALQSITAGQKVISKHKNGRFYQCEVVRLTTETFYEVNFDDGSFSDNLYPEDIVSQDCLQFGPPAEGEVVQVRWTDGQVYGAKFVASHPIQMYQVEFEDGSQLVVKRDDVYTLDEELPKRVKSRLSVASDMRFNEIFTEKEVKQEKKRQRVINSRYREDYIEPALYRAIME
Consider `COc1ccc(CNC(=O)Cn2nnc(-c3ccc(S(C)(=O)=O)cc3)n2)cc1`, for which the “activity change, negative = inhibition” value is -16.8%.

Turning to `O=S(=O)(Nc1ccc2nc(-c3cccc(Cl)c3)oc2c1)c1ccccc1`, the “activity change, negative = inhibition” value was -16.6%. Same read-out and setting: next, `Cc1ccc(/C=N/NC(=O)C2=NNC(c3ccccc3)(c3ccccc3)C2)c(O)c1`: -7.05%; `Cc1nc(COc2cccc(Cl)c2)sc1C(=O)/C=C/N(C)C`: -23.5%. For `O=C(Nc1cccc2cccnc12)C(F)(F)F`, the “activity change, negative = inhibition” value was -4.79%. Same read-out and setting: next, `Cc1nn(CC(=O)NCCc2ccccc2)c(=O)c2c1sc1ccccc12`: -21.5%; `Cc1ccc(-c2cc(C(=O)NC3CCN(Cc4ccccc4)CC3)c3ccccc3n2)cc1`: -14.5%. On the same count and under the same terms, next, `Cc1c(-c2nsc(NC(=O)c3cccc(Cl)c3)n2)nnn1-c1ccccc1C(F)(F)F`: -7.14%.

On to `COc1ccc(C2/C=C\CN(Cc3ccco3)C(C)C(=O)N2Cc2ccc(F)cc2)cc1` (stereo not given), for which the “activity change, negative = inhibition” value is -26.2%. `CSc1ccc(NC(=O)Cn2nnnc2-c2ccccc2F)cc1`: the “activity change, negative = inhibition” value was -16.4%. On the same count and under the same terms, next, `COc1ccc(-c2cc(C(=O)NCc3cc(OC)c(OC)c(OC)c3)[nH]n2)cc1`: 9.66%; `COc1ccc(NC(=O)c2cc3cc(C)ccc3n2C)cc1`: -2.32%. For `CC(C)(C)n1c(=O)[nH]c2c(c1=O)CCC2`, the “activity change, negative = inhibition” value was 4.4%. In the case of `Cc1ccc(OCCSc2nc3ccc(NC(=O)COc4ccc(C)cc4)cc3s2)cc1`, the “activity change, negative = inhibition” value was -18.9%. Same read-out and setting: next, `O=C(O)/C(=C/c1cccnc1)NC(=O)c1ccccc1`: -6.62%. In the case of `N#Cc1c(N2CCCCC2)nc(N)c2c(N)nc(SCC(=O)O)cc12`, the Potency is 50.1 µM (active). For the compound `CCc1ccccc1NC(=O)N1CCN(C(=O)c2nsc3ccccc23)CC1`, the “activity change, negative = inhibition” value was -18.2%. For `COc1ccc(CCNCc2c(C(=O)O)c(C)n(Cc3cccc(C)c3)c2C)cc1OC`, the “activity change, negative = inhibition” value was -10.7%. For the compound `O=C(CSc1n[nH]c(-c2ccccc2)n1)N1CCCCC1`, the “activity change, negative = inhibition” value was 4.87%. The same measure, in the same setting: next, `COCCNC(=O)CSc1c(C)cnc2c1c(=O)n(C)c(=O)n2C`: -4.22%; `CNc1nc(=O)n(C2CCCO2)cc1C` (stereo not given): -6.25%. Regarding `Cc1cccc(NC(=O)c2ccc(F)c(S(=O)(=O)N(C)C3CCCCC3)c2)c1`, the “activity change, negative = inhibition” value is -12.2%. Still for that read-out and setting: next, `C/C(=N/NC(=O)C1COc2ccccc2O1)c1ccco1` (stereo not given): -5.63%; `O=C(Nc1ccccc1)N1CCC(C(=O)N2CCN(Cc3ccccc3)CC2)CC1`: -11.3%. With `Cc1ccc(F)cc1NC(=O)CCSc1nc(-c2ccco2)cc(C(F)(F)F)n1`, the “activity change, negative = inhibition” value was -14.1%.

`O=C(Nc1ccccc1Cl)N1CCC(CN2CCCC2)CC1`: the “activity change, negative = inhibition” value was -21.8%. Still for that read-out and setting: next, `CCOc1ccccc1C(=O)Nc1ccc2c(c1)N(C)C(=O)c1ccccc1S2`: -15%. Still for that read-out and setting: next, `Cc1ccccc1CNC(=O)CCCn1nc(C)c2sc3ccccc3c2c1=O`: -6.62%. As to `O=S(=O)(c1ccc2nc(N3CCN(c4cccc(Cl)c4)CC3)ccc2c1)N1CCCCC1`, the “activity change, negative = inhibition” value is 9.42%.

In the case of `CCn1cc(C(=O)NCc2ccc(C)cc2)c(=O)c2cc(S(=O)(=O)N3CCc4ccccc4C3)ccc21`, the “activity change, negative = inhibition” value is -23%. The same measure, in the same setting: next, `Cc1ccccc1CN1C[C@@H]2C[C@@H](c3ccc4nsnc4c3)N3CCC[C@@]23C1=O`: -34.2%.

As to `O=C(c1cccs1)c1cn(CCOc2ccc(Cl)cc2)c2ccccc12`, the “activity change, negative = inhibition” value was -16.5%. For the compound `Cc1cccc(N2CCN(C(=O)CCSCc3ccccc3F)CC2)c1C`, the “activity change, negative = inhibition” value was 5.2%.

On to `O=C(CSc1nccn1-c1cccc(F)c1)NC1CCCC1`, for which the “activity change, negative = inhibition” value was -3.47%.

Consider `Cn1c(COc2ccc(Cl)cc2)nc2ccccc2c1=O`, for which the Potency is 28.2 µM (active). For `CCCCN1C(=O)/C(=C2/C=CC=CN2C)SC1=S`, the Potency was 44.7 µM (active).

For the compound `CC(C)(C)NC(=O)CSc1nc(-c2ccc(F)cc2)cc(C(F)(F)F)n1`, the “activity change, negative = inhibition” value is 11.3%. Same read-out and setting: next, `CCOc1ccccc1C(=O)Nc1ccc(S(=O)(=O)N2CCCCC2c2cccnc2)cc1` (stereo not given): -15.2%. Same read-out and setting: the result for `Cc1ccc(CNC(=O)CCc2c(C)nn(-c3ccc(N4CCCC4)nn3)c2C)cc1` reads -14.3%. Same read-out and setting: the result for `CS(=O)(=O)c1ccc2c(c1)SC1=NC(=O)/C(=C/c3ccco3)C(=N)N12` reads -34%. In the case of `CC1CN(CCOc2ccccc2[N+](=O)[O-])CC(C)O1` (stereo not given), the Potency is 22.4 µM (active). For the compound `O=C(NC(=O)c1ccccc1N1CCCCC1)Nc1ccc(Br)cc1`, the “activity change, negative = inhibition” value was -15.4%. Still for that read-out and setting: the result for `COc1ccc(NC(=O)[C@H](NC(=O)[C@@H]2Cc3ccccc3CN2)c2ccccc2)cc1` reads -9.09%; that for `CCOc1cccc2sc(N3CCN(C(=O)C4CC4)CC3)nc12`, -8.44%.

Regarding `CC(C)c1ccc(C2CC(=O)N3CN(C4CCCCC4)CSC3=C2C#N)cc1` (stereo not given), the Potency was 25.1 µM (active). As to `CCN(CC)CCNC(=O)CN1N=C(c2ccc(OC)cc2)CCC1=O`, the “activity change, negative = inhibition” value is 4.49%. For `COc1cccc(C(=O)NC(=O)Nc2ccc(-c3cc(C(F)(F)F)nn3-c3ccccc3)cc2)c1`, the “activity change, negative = inhibition” value was -9.7%. Take `Cc1ccc(CSCC2Nc3ccc(C(=O)N4CCN(c5ccc(F)cc5)CC4)cc3NC2=O)cc1` (stereo not given): the Potency is 22.4 µM (active). Turning to `Clc1c(OCCCn2ccnc2)ccc2ccccc12`, the Potency is 56.2 µM (active). As for `CCOc1ccc(NC(=O)CSc2c3c(nc4ccccc24)CCCC3)cc1`, the “activity change, negative = inhibition” value was -19%. As to `Cc1csc2nc(COC(=O)c3ccc(NC(=O)COc4ccccc4F)cc3)cc(=O)n12`, the “activity change, negative = inhibition” value is 8.61%. Same read-out and setting: next, `CCC1CCCCN1S(=O)(=O)c1ccc(NC(=O)c2cc(=O)c3ccccc3o2)cc1` (stereo not given): -13.5%. `COc1ccc(C2C(C#N)=C(N)Oc3n[nH]c(C)c32)cc1CN1CCN(c2ccc(F)cc2)CC1` (stereo not given): the Potency is 44.7 µM (active). `COC(=O)CN1C(=O)C(O)=C(C(C)=O)C1c1ccc([N+](=O)[O-])cc1` (stereo not given): the Potency is 31.6 µM (active). Turning to `CCOC(=O)C1CCCN(C(=O)c2ccc(-n3ccc4ccccc43)s2)C1` (stereo not given), the “activity change, negative = inhibition” value is 45.1%. Consider `COc1ccc(N2CCC(CNC(=S)Nc3c(C)cccc3C)C2)cc1` (stereo not given), for which the Potency was 39.8 µM (active). For `C#CCOCCOCCOCCNc1nc(N2CCN(C(=O)Cn3cc(CCO)nn3)CC2)nc(N2CCN(C(=O)[C@H](CCCCN)n3cc(CCCC)nn3)CC2)n1`, the “activity change, negative = inhibition” value was -18.8%. In the case of `COc1ccccc1Cc1nc2ccccc2nc1SCC(=O)N1CCCc2ccccc21`, the “activity change, negative = inhibition” value is -10.7%. On the same count and under the same terms, next, `Cc1ccc(N2CC(C(=O)Nc3ccc(S(=O)(=O)N4CCCC4)cc3)CC2=O)cc1C` (stereo not given): -14.3%. For the compound `CCOc1ccccc1NC(=O)Cn1nnc(C(=O)Nc2ccc(C)c(C)c2)c1N`, the “activity change, negative = inhibition” value was -27%. With `Cc1cc(C=O)c(C)n1-c1ccc(NC2CCCCC2)c([N+](=O)[O-])c1`, the Potency is 17.8 µM (active).

Turning to `COc1ccc(N2CCN(C(=O)c3cccs3)CC2)cc1`, the “activity change, negative = inhibition” value is -25.6%.

As for `CCc1ccccc1NC(=O)N1CCC2(CC1)Oc1ccccc1C(=O)N2Cc1ccccc1F`, the “activity change, negative = inhibition” value was -9.82%. With `CCOc1cccc2c1N[C@@H](c1ccc(C(=O)O)cc1)[C@H]1CC=C[C@@H]21`, the Potency was 22.4 µM (active).

As to `CCC1CN(S(=O)(=O)c2cc(-c3cc(C)no3)ccc2C)c2cc(C)ccc2O1` (stereo not given), the “activity change, negative = inhibition” value was -13.3%.
